KKLEB cytotox: reduces viability of KKLEB cystic fibrosis airway cells; KKLEB CF airway cells viability, ATPlite luminescence, overnight; stronger effect = lower value; cells stimulated with P. aeruginosa culture filtrate; activity change (cytotoxicity), % at 5 µM; hit rate 0.36% among 360,000; AID 602141;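 active = corrected activity change at or below -50% at 5 µM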
Peg3 prom inh: reduces Peg3 promoter-driven luciferase expression in HeLa; HeLa PEG-Prom luciferase reporter, luminescence, overnight; inhibition, % at 20 µM; hit rate 1.7% among 360,000; AID 588405;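 active = inhibition of at least 50% at 20 µM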
CF NFkB block: blocks PAF-induced NF-kB reporter in cystic fibrosis cells; KKLEB NF-kB-GFP reporter, GFP fluorescence overnight; inhibition, % at 5 µM; hit rate 0.86% among 360,000; AID 588850;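 active = at least 50% inhibition at 5 µM, scaled per plate between neutral and stimulator controls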;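 note: PAF is a Pseudomonas aeruginosa culture filtrate used as stimulus; plate controls were PAF-stimulated DMSO wells for no effect and unstimulated DMSO wells for full effect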
TROY signal inh: blocks TROY-dependent signaling in reporter cells. AID 1347056. hit rate 0.98% among 360,000. inhibition, % at 10 µM. Q293 LMP1-TROYcd NF-kB luciferase reporter, 4 h;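 active = compounds whose plate-normalised and pattern-corrected inhibition of the luciferase reporter signal at the single screening dose is 50% or more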
HIF-2a inh: inhibitors of HIF-2a. 786-0 RCC cells HIF-2a reporter, luciferase luminescence, overnight. inhibition, % at 18.8 µM. hit rate 0.72% among 360,000. AID 624352;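 active = inhibition of the luminescence signal of 40% or more relative to plate controls, in a single-dose primary screen at 18.75 µM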
TWEAK Fn14 block: TWEAK-Fn14 signaling inhibition; inhibition, % at 10 µM; TWEAK-stimulated Fn14 reporter cells, luciferase luminescence, 8 h; AID 1159606; hit rate 2% among 360,000; in the data active = inhibition above about 50%
Mdm2 MdmX conf: confirmation of inhibitors of human Mdm2/MdmX interaction, set 2; inhibition, % at 8 µM; hit rate 99% among 740; shares compounds with HIF-2a inh; SaOS-2 split-luciferase Mdm2/MdmX complementation, luminescence;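 active = mean inhibition of the luminescence signal across two replicates at or above 26 percent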
Target sequence (O15151 whole entry, looked up): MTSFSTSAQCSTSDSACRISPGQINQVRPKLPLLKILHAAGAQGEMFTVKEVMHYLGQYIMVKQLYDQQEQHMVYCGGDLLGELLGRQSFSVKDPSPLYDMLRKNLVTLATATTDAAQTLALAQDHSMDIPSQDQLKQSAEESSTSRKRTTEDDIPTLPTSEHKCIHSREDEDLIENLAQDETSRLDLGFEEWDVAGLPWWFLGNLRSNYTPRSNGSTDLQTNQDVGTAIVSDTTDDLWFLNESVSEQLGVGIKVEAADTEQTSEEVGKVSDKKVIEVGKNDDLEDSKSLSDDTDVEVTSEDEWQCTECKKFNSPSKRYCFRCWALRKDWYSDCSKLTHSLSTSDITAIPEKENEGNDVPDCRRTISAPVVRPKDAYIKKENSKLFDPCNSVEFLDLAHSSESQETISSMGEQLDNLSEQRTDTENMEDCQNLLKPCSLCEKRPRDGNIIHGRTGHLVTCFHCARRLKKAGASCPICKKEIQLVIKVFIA
Target sequence (Q00987 whole entry, looked up): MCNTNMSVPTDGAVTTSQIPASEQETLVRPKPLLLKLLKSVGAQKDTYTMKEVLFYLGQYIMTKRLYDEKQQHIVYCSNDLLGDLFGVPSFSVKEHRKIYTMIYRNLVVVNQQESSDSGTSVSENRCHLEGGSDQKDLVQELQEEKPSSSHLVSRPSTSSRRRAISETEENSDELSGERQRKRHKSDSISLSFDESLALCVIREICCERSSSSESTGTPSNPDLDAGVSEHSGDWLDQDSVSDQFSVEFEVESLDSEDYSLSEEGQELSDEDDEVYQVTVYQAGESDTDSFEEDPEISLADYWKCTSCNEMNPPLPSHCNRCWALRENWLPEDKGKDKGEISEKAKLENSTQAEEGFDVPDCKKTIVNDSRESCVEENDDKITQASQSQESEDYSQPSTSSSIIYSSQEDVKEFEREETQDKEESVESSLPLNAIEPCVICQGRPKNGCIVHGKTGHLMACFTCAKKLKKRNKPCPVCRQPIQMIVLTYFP
HIF-2a inh conf: confirmation of HIF-2a inhibitors; shares compounds with HIF-2a inh; 786-0 RCC cells, HIF-2a luciferase reporter luminescence, overnight; inhibition, % at 18.8 µM; hit rate 56% among 1,800;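 active = mean inhibition across four replicates of at least 40 percent at the single tested concentration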
HIF-1a counter: HIF-1a inhibition counter-screen for HIF-2a hits; shares compounds with HIF-2a inh; MiaPaCa-2 HIF-1a luciferase reporter, desferoxamine, overnight; hit rate 72% among 1,800; inhibition, % at 18.8 µM;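 active = mean inhibition of the reporter signal across four replicates at the single tested dose of 50% or more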
Numbers without * were called inactive; i = inactive; x = not tested or not shown. The list is not random: actives were taken first. Their share in the collection is about 4%.

SMILES | KKLEB cytotox | Peg3 prom inh | CF NFkB block | TROY signal inh | HIF-2a inh | TWEAK Fn14 block | HIF-2a inh conf | HIF-1a counter | others
Cc1c(NS(=O)(=O)c2cc(C(=O)N(C)Cc3ccccc3)ccc2Cl)c(=O)n(-c2ccccc2)n1C | 9.7 | 8.7 | 16.3 | -12.0 | 8.5 | -17.3 | x | x
O=C(Nc1ccc(NC(=O)C2CC2)cc1)c1ccco1 | -2.4 | -216.0 | -19.0 | -50.2 | -167.4 | 31.5 | x | x
CCN(Cc1ccccc1)c1ccc(/C=N/N=C(N)N)cc1 | -18.2 | 108.0* | 35.1 | 34.2 | 93.5* | 44.5 | 3.2 | 107.6* | Mdm2 MdmX conf=103.2*
COc1cc(/C=C(/C#N)c2nc3ccccc3[nH]2)ccc1OCC(=O)Nc1ccccc1C(C)C | 5.0 | 4.7 | -0.2 | -5.1 | -11.3 | 4.3 | x | x | Mdm2 MdmX conf=101.2*
O=[N+]([O-])/C=C/c1cn(Cc2ccc(Cl)cc2)c2ccccc12 | 5.4 | 80.7* | 24.8 | 29.3 | 51.0* | 36.7 | 29.4 | 85.1*
Cc1noc(C)c1CSCC(=O)N(C)CC(=O)Nc1ccc(F)c(F)c1F | 8.2 | -2.5 | -9.1 | -8.3 | 11.8 | 0.5 | x | x
N#Cc1c(N)nc(Sc2ccc(Cl)cc2)c(C#N)c1-c1ccccc1Cl | -16.3 | 52.4* | 45.9 | 48.0 | 46.9* | 58.1* | 15.9 | 45.4
COc1cc2c3nnc(-c4ccc(F)cc4)c-3cn(Cc3ccccc3)c2cc1OC | 10.7 | 103.5* | -347.9 | -133.1 | -23.8 | i | x | x | Mdm2 MdmX conf=103.2*
CC(=O)c1cccc(NC(=O)C2Cc3c(-c4cccc(C(C)=O)c4)ccnc3O2)c1 (stereo not given) | 12.7 | 34.8 | -94.5 | 34.9 | -0.7 | 48.1 | x | x
CCOC(=O)COc1ccc(/C=C/[N+](=O)[O-])c(OCC(=O)OCC)c1 | -14.7 | 106.3* | 15.6 | 48.2 | 75.1* | -47.6 | 6.7 | 90.1*
CCCOc1ccc(C(=O)C(CN2CCOCC2)c2ccccc2)cc1 (stereo not given) | -29.1 | 94.4* | -6.8 | -23.9 | 62.5* | 13.2 | -8.0 | 99.7*
COc1ccccc1NC(=O)N(C)C[C@H]1OCc2cnnn2CCCC(=O)N([C@H](C)CO)C[C@@H]1C | 4.1 | 15.3 | -14.3 | 4.2 | 14.1 | 10.5 | x | x
Cc1nc(SCCC(=O)O)c2cc(-c3ccccc3)sc2n1 | -7.4 | 1.3 | 13.4 | 38.9 | 85.0* | 49.5 | 91.5* | 49.6
CCOc1ccc(CCNC(=O)c2nnc(CS(=O)(=O)c3ccccc3)o2)cc1OCC | 1.8 | 7.3 | 11.3 | 1.7 | 1.6 | 5.2 | x | x
CCOCCCNC(=S)N(CCO)Cc1cc2cc3c(cc2[nH]c1=O)OCCO3 | -6.5 | 3.9 | 5.5 | -0.1 | 10.7 | 12.5 | x | x
O=C(Cn1ncc(Cl)c(Cl)c1=O)NC(=O)NC1CCCCC1 | -64.3* | 89.3* | 90.5* | 48.9 | 84.2* | 104.1* | 91.7* | 105.6* | Mdm2 MdmX conf=101.5*
COc1ccccc1-c1nnc(Sc2nc([N+](=O)[O-])nn2C)o1 | -35.0 | 65.7* | 47.9 | 30.8 | 0.4 | 84.1* | x | x | Mdm2 MdmX conf=97.0*
COc1cc(C2c3c(-c4cc(Cl)c(C)cc4O)n[nH]c3C(=O)N2Cc2cccnc2)ccc1O (stereo not given) | -15.7 | 31.8 | 25.6 | -3.8 | 43.3* | -22.2 | 31.1 | 60.5*
Oc1ccc(Nc2nc(NCC3CCCO3)c3ccccc3n2)cc1 (stereo not given) | 6.1 | 6.3 | -25.8 | -42.3 | 22.4 | 7.7 | x | x
CCOC(=O)Cc1csc(NC(=S)NC(=O)c2ccc(F)cc2)n1 | -7.5 | 1.0 | -12.3 | 9.4 | 85.6* | 0.0 | 88.6* | 59.5*
O=C(CNc1cccc(S(=O)(=O)N2CCOCC2)c1)Nc1ccccc1F | -5.8 | -6.5 | 17.2 | -10.6 | -13.7 | -8.2 | x | x
Nc1ccc(S(=O)(=O)c2ccccc2)nc1 | 0.7 | 11.1 | 13.0 | -17.3 | 13.4 | 21.8 | x | x
COc1ccc(C(=O)CNc2cccc(F)c2)cc1 | 2.7 | -28.9 | 1.1 | -34.6 | -76.5 | -15.3 | x | x
C#CC(=O)N(c1cc(OC)ccc1OC)C(C(=O)NC1CCCC1)c1cccs1 (stereo not given) | -97.2* | 106.7* | 97.2* | 12.7 | 91.7* | 46.6 | 99.1* | 105.1* | Mdm2 MdmX conf=103.5*
COC(=O)[C@@]1(Cc2ccc(F)cc2)[C@H]2c3cc(C(=O)N(C)C)n(CCF)c3C[C@H]2CN1C(=O)c1ccccc1 | x | x | x | 2.3 | 19.2 | 5.8 | x | x
SMILES | KKLEB cytotox | Peg3 prom inh | CF NFkB block | TROY signal inh | HIF-2a inh | TWEAK Fn14 block | HIF-2a inh conf | HIF-1a counter | others
O=C(NCc1cccnc1)/C(=C\c1ccc(-c2ccc(Br)cc2)o1)S(=O)(=O)c1ccccc1 | -55.5* | 106.7* | 86.1* | 83.4* | 92.7* | 99.9* | 97.9* | 106.0* | Mdm2 MdmX conf=103.2*
O=[N+]([O-])c1ccc(Sc2nnnn2-c2ccccc2)c(Cl)c1 | -25.7 | 17.9 | 19.4 | 24.1 | 6.2 | 33.4 | x | x
Nc1ncnc2c(C3OC(CO)C(O)C3O)c[nH]c12 (stereo not given) | -53.3* | 95.9* | 83.3* | 70.7* | 49.9* | 100.6* | 37.3 | 106.1*
O=C1NC[C@H](CCCCN2C[C@H](Cc3ccc(O)cc3)N(CC3CCCCC3)C(=O)C2=O)N(CCc2ccc(O)cc2)C1=O | x | x | x | 5.7 | -2.8 | -1.1 | x | x
CCCCn1c(=O)[nH]c(=O)c2c1nc(CN1C(=O)c3ccccc3S1(=O)=O)n2CCC | -11.0 | 10.6 | 6.5 | 12.0 | 1.0 | 8.9 | x | x
COc1ccc(OC)c(CN2C(=O)CN(S(C)(=O)=O)CC2(C)C(=O)NC(C)C)c1 (stereo not given) | x | x | x | x | 2.0 | x | x | x
CCCCN(CC)Cc1ccc(CNC(=S)Nc2ccc(C)cc2Cl)o1 | -8.3 | -10.4 | 2.6 | 42.1 | 83.5* | 73.9* | 60.0* | 60.5*
O=[N+]([O-])c1c(Nc2ccccc2O)cc(N2CCOCC2)c2nonc12 | -13.8 | 23.8 | -4.9 | 3.7 | 50.8* | -29.5 | 22.5 | 71.6*
Cc1ccc(S(=O)(=O)NCCC2=CCCCC2)cc1 | 8.3 | -11.8 | 8.2 | -14.1 | -6.1 | -4.6 | x | x
C/C(=N\NC(=O)c1c(Cl)c(C)nn1C)c1cccc(NC(=O)C2CCCC2)c1 | 4.5 | -27.8 | -14.7 | 10.5 | -21.0 | -21.5 | x | x
CCCCNC(=O)c1nc(C2CCN(S(=O)(=O)c3ccc(C(F)(F)F)cc3)CC2)oc1-c1ccccc1 | x | x | x | x | 6.5 | x | x | x
O=C(Cc1coc2cc3c(cc12)CCC3)OCC(=O)N1CCCC1=O | -15.8 | 27.6 | 35.2 | 59.1* | 79.8* | 82.9* | 77.5* | 83.3*
Cc1sc2ncnc(Nc3ccccc3)c2c1C | 2.2 | -24.7 | 2.2 | -9.1 | -54.6 | 1.8 | x | x
COc1ccc(C(=O)N/N=C/C(=O)c2ccccc2)cc1 | -9.5 | -270.6 | 14.2 | -8.7 | -283.8 | 18.7 | x | x

Bioassay records from PubChem.
